# Laboratory results from publication PMC7862700, “An all-to-all approach to the identification of sequence-specific readers for epigenetic DNA modifications on cytosine”.
# Assays:
# Experiment in all cases: DAPPL (digital affinity profiling via proximity ligation, sequencing); 10 mM Tris-HCl pH 7.5, 50 mM NaCl, 1 mM DTT, 4% glycerol, room temperature, 30 min; GST-TFs on glutathione beads, 16-mer random dsDNA library, 0.1% formaldehyde crosslink after washing; high values mean tight binding
# FLI1 = target: T1, FLI1 (Homo sapiens, UniProt Q01543 1-452); details: protein: recombinant; tags: N-terminal GST; dsDNA, one strand shown
# T1 sequence: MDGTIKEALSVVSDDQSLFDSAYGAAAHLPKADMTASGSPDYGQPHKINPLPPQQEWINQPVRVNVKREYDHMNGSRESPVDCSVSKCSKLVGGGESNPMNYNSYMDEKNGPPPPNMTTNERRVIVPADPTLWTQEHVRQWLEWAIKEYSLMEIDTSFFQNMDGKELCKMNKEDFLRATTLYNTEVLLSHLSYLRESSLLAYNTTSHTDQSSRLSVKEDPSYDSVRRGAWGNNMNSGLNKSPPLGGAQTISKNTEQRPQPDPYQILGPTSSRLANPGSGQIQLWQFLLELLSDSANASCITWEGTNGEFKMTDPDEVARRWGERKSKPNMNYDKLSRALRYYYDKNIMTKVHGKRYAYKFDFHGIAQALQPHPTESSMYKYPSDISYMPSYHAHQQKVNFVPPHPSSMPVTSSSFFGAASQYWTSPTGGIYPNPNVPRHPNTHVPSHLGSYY
# In short: (§1)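 A tag-only sample was pooled with DNA-barcoded human transcription factors that had been expressed in yeast as GST fusions and captured on glutathione beads. The pools were incubated for 30 min at room temperature with 200 nmole of a random double-stranded 16-mer DNA library in Tris/NaCl/DTT/glycerol buffer, then washed, crosslinked with 0.1% formaldehyde, proximity-ligated (BsaI/T4 ligase, 1 h, 37 °C), PCR-amplified and sequenced on an Illumina NextSeq500. Binding signal is each hexamer's read frequency for a factor divided by its frequency for the tag-only sample.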
# ELK1 = target: T2, ELK1 (Homo sapiens, UniProt P19419 1-428); details: protein: recombinant; tags: N-terminal GST; dsDNA, one strand shown
# T2 sequence: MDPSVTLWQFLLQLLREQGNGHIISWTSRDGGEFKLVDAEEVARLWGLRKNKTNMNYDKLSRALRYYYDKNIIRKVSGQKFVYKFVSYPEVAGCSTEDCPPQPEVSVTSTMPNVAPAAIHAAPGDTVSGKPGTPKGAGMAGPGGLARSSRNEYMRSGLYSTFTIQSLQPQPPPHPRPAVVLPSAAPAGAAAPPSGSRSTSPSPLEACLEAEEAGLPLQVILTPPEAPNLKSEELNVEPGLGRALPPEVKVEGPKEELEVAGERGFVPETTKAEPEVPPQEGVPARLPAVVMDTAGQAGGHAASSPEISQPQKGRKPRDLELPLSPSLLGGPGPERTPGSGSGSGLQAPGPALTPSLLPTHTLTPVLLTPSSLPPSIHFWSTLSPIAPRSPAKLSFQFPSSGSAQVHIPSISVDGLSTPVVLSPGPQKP
# In short: as §1
# GABPA = target: T3, GABPA (Homo sapiens, UniProt Q06546 1-454); details: protein: recombinant; tags: N-terminal GST; dsDNA, one strand shown
# T3 sequence: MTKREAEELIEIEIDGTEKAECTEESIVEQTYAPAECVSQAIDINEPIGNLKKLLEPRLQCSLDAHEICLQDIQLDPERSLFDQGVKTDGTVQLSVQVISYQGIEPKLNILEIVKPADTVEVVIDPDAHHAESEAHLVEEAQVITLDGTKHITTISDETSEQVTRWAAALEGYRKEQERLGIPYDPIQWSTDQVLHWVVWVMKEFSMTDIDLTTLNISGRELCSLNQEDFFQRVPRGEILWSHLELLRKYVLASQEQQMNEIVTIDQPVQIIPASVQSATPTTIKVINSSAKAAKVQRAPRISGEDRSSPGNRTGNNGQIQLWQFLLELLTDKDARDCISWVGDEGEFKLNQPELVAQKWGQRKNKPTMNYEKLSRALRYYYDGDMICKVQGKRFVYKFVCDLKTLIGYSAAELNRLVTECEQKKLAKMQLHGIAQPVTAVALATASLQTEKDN
# In short: as §1
# ERG = target: T4, ERG (Homo sapiens, UniProt P11308 1-479); details: protein: recombinant; tags: N-terminal GST; dsDNA, one strand shown
# T4 sequence: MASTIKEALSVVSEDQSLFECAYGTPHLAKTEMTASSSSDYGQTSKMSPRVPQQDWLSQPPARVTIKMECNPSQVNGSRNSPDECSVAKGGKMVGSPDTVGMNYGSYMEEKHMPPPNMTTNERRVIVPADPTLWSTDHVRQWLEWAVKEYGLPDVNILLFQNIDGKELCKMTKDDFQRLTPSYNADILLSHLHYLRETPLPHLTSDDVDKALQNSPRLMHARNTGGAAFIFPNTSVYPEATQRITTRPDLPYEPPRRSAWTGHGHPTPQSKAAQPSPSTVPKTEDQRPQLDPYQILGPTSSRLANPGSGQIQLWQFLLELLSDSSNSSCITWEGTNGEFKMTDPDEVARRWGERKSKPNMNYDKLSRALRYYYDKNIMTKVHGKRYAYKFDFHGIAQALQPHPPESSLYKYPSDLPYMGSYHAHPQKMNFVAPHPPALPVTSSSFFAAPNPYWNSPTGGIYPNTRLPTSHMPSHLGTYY
# In short: as §1
# ELF1 = ELF1 (Homo sapiens, UniProt P32519 1-619); details: protein: recombinant; tags: N-terminal GST; dsDNA, one strand shown
# Chain of ELF1 (P32519 whole entry): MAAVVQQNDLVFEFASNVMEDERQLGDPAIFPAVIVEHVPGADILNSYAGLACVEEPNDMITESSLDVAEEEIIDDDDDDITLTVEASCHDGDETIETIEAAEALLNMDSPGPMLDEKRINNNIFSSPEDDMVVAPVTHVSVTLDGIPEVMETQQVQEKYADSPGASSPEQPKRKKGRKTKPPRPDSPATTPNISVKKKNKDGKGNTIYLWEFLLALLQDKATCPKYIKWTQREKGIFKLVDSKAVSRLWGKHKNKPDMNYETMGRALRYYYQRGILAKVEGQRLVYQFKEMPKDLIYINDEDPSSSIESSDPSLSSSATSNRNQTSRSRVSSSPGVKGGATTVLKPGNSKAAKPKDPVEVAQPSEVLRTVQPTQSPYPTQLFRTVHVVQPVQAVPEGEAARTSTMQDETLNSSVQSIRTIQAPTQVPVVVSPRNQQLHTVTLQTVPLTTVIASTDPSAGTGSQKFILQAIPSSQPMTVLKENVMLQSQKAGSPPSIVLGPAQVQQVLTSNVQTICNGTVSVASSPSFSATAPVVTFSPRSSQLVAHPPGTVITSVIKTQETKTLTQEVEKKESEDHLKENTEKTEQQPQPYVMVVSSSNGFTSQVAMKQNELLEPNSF
# In short: as §1
# EHF = target: T5, EHF (Homo sapiens, UniProt Q9NZC4 1-300); details: protein: recombinant; tags: N-terminal GST; dsDNA, one strand shown
# T5 sequence: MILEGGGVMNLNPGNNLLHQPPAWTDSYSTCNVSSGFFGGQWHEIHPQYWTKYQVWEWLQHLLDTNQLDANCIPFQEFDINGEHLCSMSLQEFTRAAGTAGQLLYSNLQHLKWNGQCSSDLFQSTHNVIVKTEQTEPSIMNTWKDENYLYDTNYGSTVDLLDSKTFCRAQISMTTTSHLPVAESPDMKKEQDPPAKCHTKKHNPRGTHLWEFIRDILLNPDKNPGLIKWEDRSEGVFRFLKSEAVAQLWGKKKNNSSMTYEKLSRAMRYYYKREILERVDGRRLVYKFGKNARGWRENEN
# In short: as §1
# SPI1 = SPI1 (Homo sapiens, UniProt P17947 1-270); details: protein: recombinant; tags: N-terminal GST; dsDNA, one strand shown
# In short: as §1
# SPIB = SPIB (Homo sapiens, UniProt Q01892 1-262); details: protein: recombinant; tags: N-terminal GST; dsDNA, one strand shown
# Chain of SPIB (Q01892 whole entry): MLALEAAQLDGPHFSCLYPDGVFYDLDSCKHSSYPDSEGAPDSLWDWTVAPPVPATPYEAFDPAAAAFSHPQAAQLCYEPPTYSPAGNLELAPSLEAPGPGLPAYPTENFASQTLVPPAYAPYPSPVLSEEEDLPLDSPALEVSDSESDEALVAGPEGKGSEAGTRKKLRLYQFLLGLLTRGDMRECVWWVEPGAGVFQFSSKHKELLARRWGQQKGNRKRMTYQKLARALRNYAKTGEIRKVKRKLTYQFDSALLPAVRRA
# In short: as §1
# ELK3 = target: T6, ELK3 (Homo sapiens, UniProt P41970 1-407); details: protein: recombinant; tags: N-terminal GST; dsDNA, one strand shown
# T6 sequence: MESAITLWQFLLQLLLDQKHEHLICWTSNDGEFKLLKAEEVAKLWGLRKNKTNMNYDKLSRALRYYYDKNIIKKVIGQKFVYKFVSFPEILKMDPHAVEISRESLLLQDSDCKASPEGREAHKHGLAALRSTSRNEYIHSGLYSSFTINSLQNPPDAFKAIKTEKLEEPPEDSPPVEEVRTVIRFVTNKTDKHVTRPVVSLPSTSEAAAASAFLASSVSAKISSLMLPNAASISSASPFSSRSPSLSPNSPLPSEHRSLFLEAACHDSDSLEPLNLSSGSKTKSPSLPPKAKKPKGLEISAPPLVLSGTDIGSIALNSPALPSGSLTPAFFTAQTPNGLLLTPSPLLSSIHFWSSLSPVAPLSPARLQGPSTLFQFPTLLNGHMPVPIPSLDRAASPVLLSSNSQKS
# In short: as §1
# FEV = target: T7, FEV (Homo sapiens, UniProt Q99581 1-238); details: protein: recombinant; tags: N-terminal GST; dsDNA, one strand shown
# T7 sequence: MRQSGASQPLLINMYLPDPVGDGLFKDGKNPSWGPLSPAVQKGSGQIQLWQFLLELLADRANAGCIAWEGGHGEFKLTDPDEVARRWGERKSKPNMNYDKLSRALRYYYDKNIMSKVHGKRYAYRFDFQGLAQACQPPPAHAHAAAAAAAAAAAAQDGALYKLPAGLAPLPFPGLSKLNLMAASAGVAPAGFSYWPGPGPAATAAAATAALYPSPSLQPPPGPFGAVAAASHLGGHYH
# In short: as §1
# ETV5 = ETV5 (Homo sapiens, UniProt P41161 1-510); details: protein: recombinant; tags: N-terminal GST; dsDNA, one strand shown
# Chain of ETV5 (P41161 whole entry): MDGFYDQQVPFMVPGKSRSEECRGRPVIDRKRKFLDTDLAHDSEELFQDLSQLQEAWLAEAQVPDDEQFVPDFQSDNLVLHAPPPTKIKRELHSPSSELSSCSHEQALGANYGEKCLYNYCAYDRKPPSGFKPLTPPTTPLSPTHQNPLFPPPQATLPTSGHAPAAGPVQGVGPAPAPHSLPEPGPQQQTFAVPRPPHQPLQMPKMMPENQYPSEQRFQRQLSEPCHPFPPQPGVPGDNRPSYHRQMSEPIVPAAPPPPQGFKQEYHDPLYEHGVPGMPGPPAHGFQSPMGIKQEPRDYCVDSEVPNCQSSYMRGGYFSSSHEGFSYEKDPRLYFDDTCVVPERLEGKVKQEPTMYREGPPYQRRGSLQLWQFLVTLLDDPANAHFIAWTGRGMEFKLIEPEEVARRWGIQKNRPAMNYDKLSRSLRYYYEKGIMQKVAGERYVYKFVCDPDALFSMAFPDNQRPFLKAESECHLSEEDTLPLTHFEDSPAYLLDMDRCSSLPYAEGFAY
# In short: as §1
# HSF1 = HSF1 (Homo sapiens, UniProt Q00613 1-529); details: protein: recombinant; tags: N-terminal GST; chain copies: 3; dsDNA, one strand shown
# Chain of HSF1 (Q00613 whole entry): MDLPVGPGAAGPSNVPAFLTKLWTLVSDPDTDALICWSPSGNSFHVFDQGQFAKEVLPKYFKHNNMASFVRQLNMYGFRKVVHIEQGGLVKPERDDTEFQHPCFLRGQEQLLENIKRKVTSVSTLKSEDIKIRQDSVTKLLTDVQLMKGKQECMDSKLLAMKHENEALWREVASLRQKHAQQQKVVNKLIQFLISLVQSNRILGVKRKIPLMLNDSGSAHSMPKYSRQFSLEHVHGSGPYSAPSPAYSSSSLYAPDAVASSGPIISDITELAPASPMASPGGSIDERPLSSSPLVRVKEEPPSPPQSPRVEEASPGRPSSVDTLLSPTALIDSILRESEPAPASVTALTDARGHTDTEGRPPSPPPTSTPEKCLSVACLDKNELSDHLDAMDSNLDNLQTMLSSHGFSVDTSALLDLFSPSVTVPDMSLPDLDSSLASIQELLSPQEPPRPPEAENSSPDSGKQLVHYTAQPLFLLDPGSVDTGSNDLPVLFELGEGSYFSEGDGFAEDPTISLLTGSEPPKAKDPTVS
# In short: as §1
# ELF4 = ELF4 (Homo sapiens, UniProt Q99607 1-663); details: protein: recombinant; tags: N-terminal GST; dsDNA, one strand shown
# Chain of ELF4 (Q99607 whole entry): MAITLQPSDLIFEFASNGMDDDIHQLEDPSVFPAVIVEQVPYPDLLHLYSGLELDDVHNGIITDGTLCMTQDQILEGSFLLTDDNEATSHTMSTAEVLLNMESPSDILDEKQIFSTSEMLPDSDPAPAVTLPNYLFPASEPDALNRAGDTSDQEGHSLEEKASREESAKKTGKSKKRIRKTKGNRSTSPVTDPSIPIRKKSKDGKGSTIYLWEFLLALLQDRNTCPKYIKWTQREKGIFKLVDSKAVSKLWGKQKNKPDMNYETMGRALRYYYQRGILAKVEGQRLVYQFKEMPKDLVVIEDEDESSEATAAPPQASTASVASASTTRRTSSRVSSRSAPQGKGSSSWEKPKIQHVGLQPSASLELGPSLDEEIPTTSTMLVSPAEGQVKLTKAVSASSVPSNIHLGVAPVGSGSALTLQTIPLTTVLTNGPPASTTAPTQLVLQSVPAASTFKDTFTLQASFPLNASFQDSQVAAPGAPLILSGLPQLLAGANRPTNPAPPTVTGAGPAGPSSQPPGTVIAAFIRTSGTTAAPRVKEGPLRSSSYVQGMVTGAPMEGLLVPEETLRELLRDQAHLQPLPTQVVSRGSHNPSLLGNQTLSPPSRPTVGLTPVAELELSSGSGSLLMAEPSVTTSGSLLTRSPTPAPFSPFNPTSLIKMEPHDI
# In short: as §1
# ELK4 = target: T8, ELK4 (Homo sapiens, UniProt P28324-2 1-405); details: protein: recombinant; tags: N-terminal GST; dsDNA, one strand shown
# T8 sequence: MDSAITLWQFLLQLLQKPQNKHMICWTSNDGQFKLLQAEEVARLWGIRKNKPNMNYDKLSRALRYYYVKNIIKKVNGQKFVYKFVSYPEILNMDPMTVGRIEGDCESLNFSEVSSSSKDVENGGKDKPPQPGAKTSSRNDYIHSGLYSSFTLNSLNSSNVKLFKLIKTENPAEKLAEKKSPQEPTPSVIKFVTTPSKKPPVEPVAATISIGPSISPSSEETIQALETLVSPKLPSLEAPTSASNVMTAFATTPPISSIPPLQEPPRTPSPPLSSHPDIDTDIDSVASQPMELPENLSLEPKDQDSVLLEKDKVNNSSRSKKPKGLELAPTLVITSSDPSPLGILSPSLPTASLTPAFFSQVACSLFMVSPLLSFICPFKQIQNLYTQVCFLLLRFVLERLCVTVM
# In short: as §1
# ETV2 = target: T9, ETV2 (Homo sapiens, UniProt O00321 1-342); details: protein: recombinant; tags: N-terminal GST; dsDNA, one strand shown
# T9 sequence: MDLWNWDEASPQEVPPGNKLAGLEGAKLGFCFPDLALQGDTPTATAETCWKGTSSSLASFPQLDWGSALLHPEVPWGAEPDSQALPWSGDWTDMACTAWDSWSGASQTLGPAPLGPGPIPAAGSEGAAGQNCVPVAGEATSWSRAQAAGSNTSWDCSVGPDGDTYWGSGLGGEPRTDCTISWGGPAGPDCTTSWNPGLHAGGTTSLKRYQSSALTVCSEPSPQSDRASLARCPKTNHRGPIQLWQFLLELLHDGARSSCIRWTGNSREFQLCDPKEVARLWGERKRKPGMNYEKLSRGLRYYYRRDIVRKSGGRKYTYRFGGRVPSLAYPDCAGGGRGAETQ
# In short: as §1
# ELF3 = target: T10, ELF3 (Homo sapiens, UniProt P78545 1-371); details: protein: recombinant; tags: N-terminal GST; dsDNA, one strand shown
# T10 sequence: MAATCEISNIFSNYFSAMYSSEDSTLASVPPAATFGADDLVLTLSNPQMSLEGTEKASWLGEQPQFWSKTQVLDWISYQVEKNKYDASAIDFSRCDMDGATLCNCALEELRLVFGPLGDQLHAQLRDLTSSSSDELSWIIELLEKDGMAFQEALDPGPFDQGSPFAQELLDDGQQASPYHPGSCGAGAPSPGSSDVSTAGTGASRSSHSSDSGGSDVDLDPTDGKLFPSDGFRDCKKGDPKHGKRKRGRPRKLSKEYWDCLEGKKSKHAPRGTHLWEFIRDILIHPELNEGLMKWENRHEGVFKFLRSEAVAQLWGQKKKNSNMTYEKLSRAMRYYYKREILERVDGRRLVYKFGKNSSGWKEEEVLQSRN
# In short: as §1
# CRX = CRX (Homo sapiens, UniProt O43186 1-299); details: protein: recombinant; tags: N-terminal GST; dsDNA, one strand shown
# Chain of CRX (O43186 whole entry): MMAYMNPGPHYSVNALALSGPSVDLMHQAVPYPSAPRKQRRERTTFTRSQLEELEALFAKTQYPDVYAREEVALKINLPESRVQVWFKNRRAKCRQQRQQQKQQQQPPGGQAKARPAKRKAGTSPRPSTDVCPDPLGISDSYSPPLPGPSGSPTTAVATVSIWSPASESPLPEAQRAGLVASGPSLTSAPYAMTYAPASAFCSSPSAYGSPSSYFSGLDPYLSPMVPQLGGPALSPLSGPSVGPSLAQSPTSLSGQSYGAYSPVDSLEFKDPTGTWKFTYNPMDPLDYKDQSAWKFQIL
# In short: as §1
# ETV1 = ETV1 (Homo sapiens, UniProt P50549 1-477); details: protein: recombinant; tags: N-terminal GST; dsDNA, one strand shown
# Chain of ETV1 (P50549 whole entry): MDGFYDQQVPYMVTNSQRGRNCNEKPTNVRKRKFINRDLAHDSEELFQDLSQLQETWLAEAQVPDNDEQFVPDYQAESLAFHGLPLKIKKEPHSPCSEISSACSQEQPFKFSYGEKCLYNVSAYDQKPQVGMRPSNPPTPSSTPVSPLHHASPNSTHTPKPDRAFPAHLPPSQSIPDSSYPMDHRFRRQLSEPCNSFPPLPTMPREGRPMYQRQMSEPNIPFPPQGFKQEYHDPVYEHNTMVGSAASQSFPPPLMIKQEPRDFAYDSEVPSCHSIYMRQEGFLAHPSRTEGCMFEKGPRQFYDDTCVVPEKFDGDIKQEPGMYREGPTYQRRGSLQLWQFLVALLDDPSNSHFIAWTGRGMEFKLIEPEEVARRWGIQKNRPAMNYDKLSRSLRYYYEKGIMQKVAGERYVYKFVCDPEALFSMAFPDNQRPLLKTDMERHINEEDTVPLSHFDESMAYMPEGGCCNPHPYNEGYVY
# In short: as §1
sequence,measurement,setting,value
GTTTAC,binding signal,FLI1,"1.21 fold enrichment (6-mer frequency, TF over GST control)"
same,binding signal,ELK1,"1.13 fold enrichment (6-mer frequency, TF over GST control)"
same,binding signal,GABPA,"1.19 fold enrichment (6-mer frequency, TF over GST control)"
same,binding signal,ERG,"1.12 fold enrichment (6-mer frequency, TF over GST control)"
same,binding signal,ELF1,"1.08 fold enrichment (6-mer frequency, TF over GST control)"
same,binding signal,EHF,"1.14 fold enrichment (6-mer frequency, TF over GST control)"
same,binding signal,SPI1,"1.13 fold enrichment (6-mer frequency, TF over GST control)"
same,binding signal,SPIB,"1.09 fold enrichment (6-mer frequency, TF over GST control)"
same,binding signal,ELK3,"1.03 fold enrichment (6-mer frequency, TF over GST control)"
same,binding signal,FEV,"1.11 fold enrichment (6-mer frequency, TF over GST control)"
same,binding signal,ETV5,"1.1 fold enrichment (6-mer frequency, TF over GST control)"
same,binding signal,HSF1,"1 fold enrichment (6-mer frequency, TF over GST control)"
same,binding signal,ELF4,"1.12 fold enrichment (6-mer frequency, TF over GST control)"
same,binding signal,ELK4,"1.32 fold enrichment (6-mer frequency, TF over GST control)"
same,binding signal,ETV2,"1.11 fold enrichment (6-mer frequency, TF over GST control)"
same,binding signal,ELF3,"1.28 fold enrichment (6-mer frequency, TF over GST control)"
same,binding signal,CRX,"1.01 fold enrichment (6-mer frequency, TF over GST control)"
same,binding signal,ETV1,"1.17 fold enrichment (6-mer frequency, TF over GST control)"
